High-throughput results deposited in PubChem BioAssay by National Center for Advancing Translational Sciences (NCATS).
Vaccinia Venus – qHTS for Stage-Specific Inhibitors of Vaccinia Orthopoxvirus: Venus Reporter Primary qHTS. Vaccinia virus Venus reporter expression, fluorescence. Potency, µM (doses to about 36.5 µM), without a hit: at the highest dose activity change, negative = inhibition, usual class: inhibitors. actives 0.46% (n = 330,000). AID 720580, 2013; calls by dose curve; tested in A549 cells; note: nearly all actives have a fitted effect of over 30% in size
Pf growth 48h – Primary qHTS for delayed death inhibitors of the malarial parasite plastid, 48 hour incubation; P. falciparum luciferase growth in erythrocytes, 48 h; Potency, µM (top dose mostly 28.7 µM), without a hit: at the top dose activity change, negative = inhibition, most hits filed as inhibitors; actives 5.9% (n = 310,000); AID 504832, 2011
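Erythrocytes infected with P. falciparum carrying an integrated firefly luciferase reporter (2% hematocrit, 0.1% parasitemia final) were exposed to compounds in RPMI 1640 with 0.5% Albumax at 37 C, 5% CO2. Growth inhibition was scored as reduced luminescence.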
Pf growth 96h – Primary qHTS for delayed death inhibitors of the malarial parasite plastid, 96 hour incubation; P. falciparum luciferase reporter growth, 96 h; actives 6.9% (n = 320,000); AID 504834, 2011; Potency, µM (series often up to 28.7 µM), for inactives: at the highest dose activity change, negative = inhibition, actives largely listed as inhibitors
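96 h incubation, 37 C, 5% CO2, of luciferase-reporter P. falciparum-infected RBCs (2% hematocrit, 0.05% parasitemia final) with test compounds; endpoint luminescence.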
AMA1 RON2 block – qHTS for Inhibitors of AMA1-RON; Towards Development of Antimalarial Drug Lead: Primary Screen | Plasmodium falciparum AMA1 (3D7) - RON2 peptide interaction | AlphaScreen AMA1-biotinylated RON2 peptide binding | Potency, µM (titrated, usually from 58.2 µM), inactives show at the top dose activity change, negative = inhibition, most hits filed as inhibitors | actives 0.2% (n = 360,000);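 note: 0% = vehicle wells and -100% = peptide control; nearly all actives have a fitted effect of over 45% in size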
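AMA1 (3D7) with his tag at 25 nM final met compounds first, then biotinylated RON2 peptide at 25 nM; detection used donor plus acceptor beads, 10 µg/mL apiece, read by AlphaScreen after 30 min at room temperature.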
VACV mCherry inh – qHTS for Stage-Specific Inhibitors of Vaccinia Orthopoxvirus: mCherry Reporter Primary qHTS. actives 0.63% (n = 310,000). Potency, µM (doses to about 36.5 µM), inactives show at the highest dose activity change, negative = inhibition, hits mostly inhibitors. Vaccinia virus mCherry reporter infection, fluorescence; calls by dose curve; tested in A549 cells; note: nearly all actives have a fitted effect of over 35% in size
* hit, by the source's call; i = inactive; ? = inconclusive; . = no result given; [ ] = remark or other dose. This is a sample that favours compounds with a hit; in the whole collection about 8.7% have one here. Unless noted, calls come from the whole dose curve; as a rule, active = well fitted curve in the direction sought with a large enough effect; inconclusive = small, poorly fitted or top-dose-only effect, or another doubt; inactive = no such curve, though single readings can be large; an effect the other way counts as inactive or inconclusive. Unless noted, % is set by controls: 0 for no effect and ±100 for the full control effect; potency is the fitted concentration of half-maximal effect.

SMILES	Vaccinia Venus	Pf growth 48h	Pf growth 96h	AMA1 RON2 block	VACV mCherry inh
CCCCCC1C(=O)O[C@H](C)[C@@H](NC(=O)c2cccc(NC=O)c2O)C(=O)OC(C)C1OC(=O)CC(C)C (stereo not given in full)	-41.5%	.	.	.	-35.6%
CCOc1ccc(NC(=S)Nc2ccc(C)c([N+](=O)[O-])c2)cc1	.	.	2.08µM*	33.2%	.
CCc1ccc(-n2nc3ccc(NC(=O)c4cc(Cl)c(OC)c(Cl)c4)cc3n2)cc1	-19.7%	.	.	.	-5.0%
Cc1cn2c(=O)c(S(=O)(=O)Nc3ccc(N4CCOCC4)cc3)c(C)nc2s1	-10.6%	.	.	.	-13.5%
Cc1cc(C(=O)CSCCCn2c(=O)[nH]c3ccccc32)c(C)n1C	1.1%	13.1µM*	2.5%	-20.2%	-10.8%
OC[C@@H]1CCCN1Cc1cn(-c2ccccc2)nc1-c1ccc2c(c1)OCO2	.	13.1µM*	356.8%	-7.5%	.
Cc1cccn2c(=O)c(/C=C(\C#N)C(N)=O)c(N3CCN(c4cccc(Cl)c4)CC3)nc12	.	?	9.28µM*	-17.2%	.
COC(=O)C1=C(c2cccc3c2S(=O)(=O)c2ccccc2-3)C[C@@H]2CC[C@H]1N2C(=O)N1CCOCC1	-15.0%	10.4µM*	6.57µM*	-8.9%	-24.9%
CCN(c1ccccc1)S(=O)(=O)c1cc(C(=O)Nc2ccc(Br)cc2)ccc1F	12.6µM*	?	?	-1.5%[11.6 µM]	14.1µM*
COc1ccc(C2Nc3ccccc3C(=O)N2c2cccc3ccccc23)cc1COc1c(C)cccc1C (stereo not given)	?	.	.	.	-22.1%
CCOc1ccc2nc(NC(NC(C)=O)(C(=O)OC)C(F)(F)F)sc2c1 (stereo not given)	.	4.5%	7.38µM*	2.8%	.
O=C1CCc2cc(S(=O)(=O)NCCCC(=O)N3CCN(Cc4ccc5c(c4)OCO5)CC3)ccc2N1	.	-45.6%	13.1µM*	5.9%	.
COc1ccc(Cc2nn3c(-c4ccccc4OC)nnc3s2)cc1	.	9.28µM*	?	12.0%	.
COC(=O)/C(=C\c1ccc([N+](=O)[O-])cc1)NC(=O)c1ccccc1	-6.0%	.	.	13.1%	-9.5%
Cc1cc(N2CCOCC2)nc2cc(O)ccc12	-8.0%	107.6%	5.1%	10.0%	i
Cc1cccn2c(=O)c3cc(C(=O)NCc4ccco4)c(=N)n(C(C)C)c3nc12	.	?	.	-3.2%	.
COC(=O)CC1C(=O)NCCN1C(=O)c1ccc([N+](=O)[O-])cc1 (stereo not given)	-1.8%	.	5.3%	5.2%	i
COC(=O)c1cc2ccccc2c(-c2c(O)ccc3ccccc23)c1O	?	9.28µM*	?	-16.2%	?
Cc1cc(Cl)ccc1NC(=O)CCS(=O)(=O)c1ccc2c(c1)CC(C)N2C(=O)C1CC1 (stereo not given)	-17.3%	.	.	.	-10.7%
COC(=O)CN1C(=O)CSc2ccc(S(=O)(=O)Nc3cccc(C)c3C)cc21	-6.6%	.	.	.	-14.7%
COc1ccc(-n2c(C)nc3c(cnn3-c3ccc(C)c(C)c3)c2=O)cc1	?	.	10.4µM*	-3.0%	?
O=C(Cn1nc2c(cc1=O)CCCC2)NCc1ccccc1Cl	-0.8%[7.34 µM]	.	.	.	-18.5%[7.34 µM]
COC(=O)[C@@]1(Cc2ccc(F)cc2)[C@H]2c3cc(C(=O)N(C)C)n(C)c3C[C@H]2CN1C(=O)c1ccccc1	-4.2%	.	.	-8.5%	-5.6%
COC(=O)c1ccccc1C(=O)N(Cc1cccnc1)CC1CCCN(C2CCCCC2)C1 (stereo not given)	.	?	13.1µM*	7.8%	.
C=CCN(c1ccccc1OC)S(=O)(=O)c1cccc(C(=O)NCc2cccs2)c1	-29.0%	11.7µM*	11.7µM*	-0.8%	-30.0%
SMILES	Vaccinia Venus	Pf growth 48h	Pf growth 96h	AMA1 RON2 block	VACV mCherry inh
CCC(C)(C)c1ccc(OCCCC[n+]2cccc(C)c2C)c(C(C)(C)CC)c1	.	0.828µM*	0.37µM*	-6.9%	.
O=C(Nc1ccc(C(=O)N2CCCCC2)cc1)c1nsc2ccccc12	-1.9%	.	.	.	-7.4%
Cn1nccc1C(=O)N(CCN1CCCCC1)CC1CCCN(C2CCCC2)C1 (stereo not given)	-4.1%	-19.1%	64.9%	19.2%	-10.3%
Cc1ccc(-c2nn(-c3ccccc3)cc2CN(Cc2ccccc2)C(=O)c2ccco2)o1	.	.	11.7µM*	-28.5%	.
COc1cc(CNCc2ccccn2)ccc1OCc1ccc(Cl)cc1Cl	?	?	10.4µM*	18.5%	.
O=C(Nc1ccc(O)c(-c2nc3ccccc3o2)c1)C1(c2ccc([N+](=O)[O-])cc2)CCCC1	-6.4%	7.38µM*	?	39.9%	-1.9%
CCCCCc1cc(=O)oc2c(C(CCN(CC)CC)c3ccc(OC)cc3)c(OC)cc(OC)c12 (stereo not given)	?	3.29µM*	1.85µM*	-3.7%	-15.4%
O=C(O)CSc1nnc(-c2ccncc2)n1-c1ccc(Cl)cc1	.	-5.2%	.	?	.
Cc1cc(N2CCN(c3ccccc3F)CC2)nc2cc(O)ccc12	-17.6%	10.4µM*	0.0%	4.6%	-6.7%
CCc1cnc2c(c1SC(C(C)=O)C(=O)N(C)C)c(=O)n(C)c(=O)n2C (stereo not given)	-2.7%	.	.	.	-4.1%
CCC(CC)NC(=O)CON=C1c2ccccc2-c2ccccc21	-1.4%	13.1µM*	13.1µM*	-0.3%	-1.1%
Cc1cccc(CNC(=O)c2cnn(-c3ncc(C)c(-c4ccc(F)cc4)n3)c2C)n1	-21.8%	.	.	.	-2.5%
CC(C)C[C@H]1C(=O)N2CCCC2[C@]2(O)O[C@](NC(=O)[C@@H]3C=C4c5cccc6[nH]cc(c56)CC4N(C)C3)(C(C)C)C(=O)N12 (stereo not given in full)	25.1%	2.62µM*	2.33µM*	1.4%	-1.2%
CCOC(=O)C1CCCN(C(=O)c2ccccc2NC(=O)c2nsc3ccccc23)C1 (stereo not given)	-8.1%	.	.	.	i
CN1CCCN(Cc2ccc(Cl)cc2Cl)CC1	-7.9%	.	-26.3%	-19.0%	i
CCOc1cc(CNCCc2ccccc2F)ccc1OC	.	-25.4%	?	-0.3%	.
CCOC(=O)C(=Cc1ccc(-n2ccnc2)cc1)C(=O)OCC	?	13.1µM*	?	-8.6%	?
CCc1nc2ccc(C(=O)NCCc3ccc(SC)cc3)cc2nc1CC	-10.2%	.	.	.	-9.7%
Cc1ccc2oc(-c3ccc(C)c(NC(=O)C(C)(C)Oc4ccc(Cl)cc4)c3)nc2c1	-19.3%	.	.	.	-16.0%
CN(C(=O)Cn1nnc(-c2ccc(S(C)(=O)=O)cc2)n1)c1ccccc1	-2.2%	.	.	.	6.9%
COc1ccc(C2CC(c3ccccc3O)=NN2C(=O)c2ccccc2)cc1OC (stereo not given)	.	6.57µM*	4.15µM*	-3.5%	.
